Experimental findings from PubChem BioAssay are described below.

Usually inhibition stands for the relative decrease from the control value, in per cent.

The nature of test [1]: inhibitors of TNFa-induced NFkB p65 translocation, primary screen, imaging, HUVEC, MLSMR starter and 10KST1 sets (AID 438;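 active = inhibition above 20% together with a positive visual image hit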;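 note: compound added about 3h40 before a 20 min TNFalpha stimulation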;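 for inhibition: signal is the nuclear over cytoplasmic p65 intensity ratio per well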). Particulars: HUVEC TNFa-induced p65 nuclear translocation; cell count: measured here: nuclei count (cytotoxicity indicator), at 2.08 µM; inhibition: at 2 µM, stronger effect = higher value, 0% TNFa-plus-vehicle, 100% no-TNFa wells.
The nature of test [2]: reduction of polyQ htt aggregates in cells – imaging, exon1htt(103Q)mCFP cells, high-content imaging, primary screen (AID 483;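 active = visual image review flags a hit and inhibition of aggregation exceeds 20%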;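 note: compound exposure lasted 3 days before fixation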;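 for nuclei count: percent of the per-plate median nuclei count of sample wells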). Particulars: exon1htt(103Q)mCFP cell line, aggregate imaging, at 2 µM; inhibition of aggregation: stronger effect = higher value; nuclei count: measured here: cell count, toxicity.
Test [3] can be described thus: endothelial E-selectin expression blockers – imaging, HUVEC, immunofluorescence, MLSMR starter and 10KST1 sets, primary screen (AID 487;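 active = visually confirmed hit in the image check and inhibition above 20%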;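 for inhibition: signal is fraction of cell area covered by stained E-selectin grains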;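 for nuclei count: 100% = median nuclei count of all wells on the same plate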). Particulars: HUVEC TNFalpha-induced E-selectin immunofluorescence imaging, at 2 µM; inhibition: stronger effect = higher value; nuclei count: measured here: cell number, toxicity.
A short description of test [4]: Primary imaging screen for DUSP6 inhibitors that restore phospho-Erk in transfected HeLa cells, chemical complementation (AID 609;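 active = compounds giving at least 50% inhibition in the cell-based MKP-3 phosphatase rescue imaging test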;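 for inhibition: phospho-Erk level distribution per well compared with pooled transfected vehicle control wells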). Particulars: HeLa MKP-3 transfected, phospho-Erk imaging KS statistic, at 10 µM, cells stimulated with TPA for 15 min.
For test [5], the target named is Dual specificity protein phosphatase 6 (Homo sapiens) (UniProt Q16828). The test is described as above. Particulars: HeLa MKP-3 transfected, phospho-Erk imaging KS statistic; at 10 µM; stronger effect = higher value; cells stimulated with TPA for 15 min.
Chain of Dual specificity protein phosphatase 6 (Homo sapiens) (Q16828 whole entry, looked up): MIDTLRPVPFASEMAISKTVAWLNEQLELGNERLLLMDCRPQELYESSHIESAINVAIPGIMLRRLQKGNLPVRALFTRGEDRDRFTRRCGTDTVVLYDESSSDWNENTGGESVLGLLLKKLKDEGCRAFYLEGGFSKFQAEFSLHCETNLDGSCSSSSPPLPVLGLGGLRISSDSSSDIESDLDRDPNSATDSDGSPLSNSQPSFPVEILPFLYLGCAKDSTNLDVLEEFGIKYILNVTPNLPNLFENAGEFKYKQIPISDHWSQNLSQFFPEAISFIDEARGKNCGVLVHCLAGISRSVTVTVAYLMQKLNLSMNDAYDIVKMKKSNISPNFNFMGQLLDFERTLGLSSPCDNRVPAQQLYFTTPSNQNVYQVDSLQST
The target of test [6] is Voltage-gated potassium channel subunit beta-2 (Rattus norvegicus) (UniProt P62483). In words: inhibitors of rat Kvbeta2 reductase activity – biochemical, NADPH fluorescence, primary screen (AID 622;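 active = fluorescence slope higher than the sample average by over 3 SD, cut at about -0.22 in these data, passing the limit was not always enough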;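 note: slope of raw intensity against log time taken from 70 to 1610 s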). Particulars: recombinant KvBeta, 4-cyanobenzaldehyde reduction, at 10 µM, stronger effect = higher value.
Chain of Voltage-gated potassium channel subunit beta-2 (Rattus norvegicus) (P62483 whole entry, looked up): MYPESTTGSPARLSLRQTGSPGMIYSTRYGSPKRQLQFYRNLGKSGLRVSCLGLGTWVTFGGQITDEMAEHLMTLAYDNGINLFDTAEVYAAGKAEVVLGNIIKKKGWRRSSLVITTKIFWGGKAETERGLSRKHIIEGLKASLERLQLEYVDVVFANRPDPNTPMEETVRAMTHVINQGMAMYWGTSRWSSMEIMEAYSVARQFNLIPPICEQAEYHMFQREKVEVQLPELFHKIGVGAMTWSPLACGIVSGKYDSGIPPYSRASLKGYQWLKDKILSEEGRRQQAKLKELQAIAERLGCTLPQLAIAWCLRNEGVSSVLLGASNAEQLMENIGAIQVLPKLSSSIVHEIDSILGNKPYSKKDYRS
For test [7] the target is unchanged. The test is described as follows: enhancers of rat Kvbeta2 NADPH turnover – biochemical, NADPH fluorescence, primary screen (AID 623;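 active = NADPH fluorescence slope more negative than the mean of all samples by about 3 SD, 99.7% confidence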;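 note: fluorescence intensity change per second fitted from 20 to 320 s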). Particulars: Recombinant KvBeta, NADPH fluorescence decrease slope, 10 min; at 10 µM; stronger effect = lower value.
The target of test [8] is Alpha-2C adrenergic receptor (Homo sapiens) (UniProt P18825). In words: compounds altering alpha2C-coupled GIRK flux – cell-based, HEK293 alpha2C/GIRK1/2, thallium flux, primary screen (AID 624).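 Note: slope of fluorescence ratio to pre-addition baseline per second over 15 to 24 s.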 Particulars: thallium flux BTC fluorescence, at 10 µM, actives lie on both sides.
Chain of Alpha-2C adrenergic receptor (Homo sapiens) (P18825 whole entry, looked up): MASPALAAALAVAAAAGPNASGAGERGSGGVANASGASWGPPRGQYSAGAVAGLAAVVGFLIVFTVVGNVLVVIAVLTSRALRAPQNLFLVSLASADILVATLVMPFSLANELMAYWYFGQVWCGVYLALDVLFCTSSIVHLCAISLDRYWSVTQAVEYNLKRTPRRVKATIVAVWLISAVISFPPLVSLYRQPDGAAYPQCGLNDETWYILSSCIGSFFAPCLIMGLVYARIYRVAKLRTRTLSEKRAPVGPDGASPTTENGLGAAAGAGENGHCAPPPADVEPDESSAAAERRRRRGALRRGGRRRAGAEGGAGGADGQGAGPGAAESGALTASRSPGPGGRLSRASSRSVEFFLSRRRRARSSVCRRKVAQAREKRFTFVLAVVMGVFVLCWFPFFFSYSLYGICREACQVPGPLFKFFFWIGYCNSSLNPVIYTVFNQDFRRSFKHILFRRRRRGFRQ
Test [9] concerns the target Muscarinic acetylcholine receptor M4 (Homo sapiens) (UniProt P08173). In words: M4-linked GIRK flux change, two-sided – cell-based, HEK293 M4/GIRK, thallium flux, BTC-AM, M4 allosteric agonist project, primary screen (AID 625;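 active = fluorescence slope after compound addition differing from the mean of all tested samples at 99.7% confidence, mostly higher but some lower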;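 note: thallium influx through GIRK channels coupled to M4 in HEK293 cells with BTC-AM dye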). Particulars: at 10 µM, actives lie on both sides.
Test [10] is described as follows: inhibitors of larval lipid processing in zebrafish, primary screen, whole organism, PED6 fluorescence, gall bladder and intestine (AID 686;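 active = a full or partial loss of lipid-probe fluorescence in the fish gall bladder, intestine or both, judged by eye; inactive = no fluorescence loss, or compound toxic to the fish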;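 note: larvae 5 to 7 days old with five fish per well; signal comes from phospholipase A2 cleavage of quenched PED6 carried via bile; overnight exposure to compound and PED6 before scoring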). Particulars: Zebrafish larvae PED6 lipid processing, fluorescence scoring; screened at 20 µM (by protocol).
Test [11] can be described thus: loss of swimming-algae plug formation – whole organism, Chlamydomonas reinhardtii, WT vs cilia-less mutant, absorbance, 96-well, primary screen (AID 463189;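 active = inhibition at or above 50% relative to wild type and mutant plate controls; inactive = inhibition below 50%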;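 note: 0% = wild type cc124 cells in DMSO and 100% = ciliumless bld1 mutant cells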). Particulars: Chlamydomonas reinhardtii gravitaxis, OD600 absorbance, 2 days; at 10 µM; stronger effect = higher value.
Test [12] in a line: blockers of RIG-like receptor reporter activation – cell-based, Sendai virus stimulus, luciferase, 10K MLSCN set, TLR/RLR signaling modifier project, primary screen (AID 602276;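 active = inhibition at or above 50% at 10 µM; inactive = inhibition below 50%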;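 note: firefly luciferase from ISG56 promoter only with Renilla not read in this screen; 0% = Sendai virus plus DMSO and 100% = medium plus DMSO without virus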). Particulars: HEK293 RL24 IRF3 luciferase reporter, at 10 µM, stronger effect = higher value.
Test [13] in a line: TLR3 IRF3 reporter activation blockers – cell-based, poly I:C stimulus, luciferase, 10K MLSCN set, primary screen (AID 602277;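 active = inhibition of the reporter signal at or above 50%; inactive = inhibition below 50%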). Particulars: HEK293-TLR3 RL24 IRF3 luciferase reporter, at 10 µM, stronger effect = higher value. Background: Reporter assays use an easily measured gene product as a stand-in for the process of interest.
Setting [14] is: measured here: cell density z-score.
[15] abbreviates: measured here: nuclear c-Myc green intensity z-score.
The mark [16] stands for this setting: measured here: nuclear pErk red intensity z-score, stronger effect = higher value.

Structures are written as SMILES. Calls of active or inactive are those of the source.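 Rule for the calls, unless noted: active = fluorescence slope after compound addition differing from the mean of all screened samples at 99.7% confidence, in either direction; inactive = the rest.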

Chain of Muscarinic acetylcholine receptor M4 (Homo sapiens) (P08173 whole entry, looked up): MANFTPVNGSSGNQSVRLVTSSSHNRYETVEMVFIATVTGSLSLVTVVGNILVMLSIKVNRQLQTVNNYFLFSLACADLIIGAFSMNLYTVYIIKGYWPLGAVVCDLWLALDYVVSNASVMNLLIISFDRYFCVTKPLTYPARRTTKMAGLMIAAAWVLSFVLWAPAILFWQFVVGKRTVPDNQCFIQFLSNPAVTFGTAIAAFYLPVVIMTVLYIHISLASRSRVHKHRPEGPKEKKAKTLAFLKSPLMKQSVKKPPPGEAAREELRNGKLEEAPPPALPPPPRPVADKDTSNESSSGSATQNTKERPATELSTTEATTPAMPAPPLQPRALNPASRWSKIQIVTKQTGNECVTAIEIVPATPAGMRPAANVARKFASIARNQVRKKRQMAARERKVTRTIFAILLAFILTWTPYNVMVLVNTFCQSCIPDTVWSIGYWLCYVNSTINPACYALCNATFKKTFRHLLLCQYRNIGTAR

On to `Cn1c(=O)c2c(nc(Oc3ccc4c(c3)OCO4)n2Cc2ccc(F)cc2)n(C)c1=O`, for which the cell count in test [1] was 691. The inhibition in test [1] is -7.2% (inactive); in [3], -27.6% (inactive); in [5], 1.9e-07% (inactive); in [11], -14.6% (inactive); in [12] it was 20.6% (inactive); in [13], 26.7% (inactive). Also, the inhibition of aggregation in [2] was 4.8% (inactive). Further, the nuclei count stood at 108% in test [2] and 90.8% in [3]. For the same compound, the results for the z-score in test [4] (setting [14]), in test [4] (setting [15]) and in [4] (setting [16]) were -1.8, -0.122 and -1.44, respectively. The fluorescence slope in test [6] is -0.503 (inactive); in test [9], 0.00586 (inactive). Also, in test [7], the NADPH fluorescence slope is -2e-05 (inactive). The slope in test [8] is 0.00727 (inactive). The compound was called inactive in test [10].

As for `CC(=O)Nc1ccc(-c2cc3ccccc3o2)cc1`, the cell count in test [1] worked out at 572. The inhibition was -3.8% (inactive) in test [1]; 11% (inactive) in [3]; -0.233% (inactive) in test [5]; 17.4% (inactive) in test [11]; -24.7% (inactive) in test [12]; -112% (inactive) in test [13]. Also, in [2], the inhibition of aggregation is -5.2% (inactive). In addition, the nuclei count was 112% in test [2] and 138% in [3]. Besides, the z-score in [4] (setting [14]) was -0.412; in test [4] (setting [15]), 2.18; in test [4] (setting [16]), 0.0674. For the same compound, the fluorescence slope is -0.468 (inactive) in test [6] and 0.00556 (inactive) in test [9]. In test [7], the NADPH fluorescence slope was -0.00011 (inactive). Further, in test [8], the slope is 0.00496 (inactive). Also, the outcome in test [10] was inactive.

With `O=C(NCc1cccnc1)/C(=N\O)c1ccccc1`, the cell count in test [1] is 415. Besides, the inhibition in test [1] is -4.8% (inactive); in test [3], -66.8% (inactive); in test [5], 5.95% (inactive); in [11] it was -9.8% (inactive); in [12] it was 6.94% (inactive); in test [13] it was 4.43% (inactive). The inhibition of aggregation in test [2] is -9.8% (inactive). Further, the nuclei count in test [2] came out at 100%; in [3], 97.2%. The z-score in [4] (setting [14]) was 0.444; in [4] (setting [15]), 0.0712; in [4] (setting [16]) it was -0.943. Further, the figures for the fluorescence slope in [6] and in [9] were -0.424 (inactive) and 0.00494 (inactive), respectively. The NADPH fluorescence slope in test [7] is 1.4e-05 (inactive). Also, in test [8], the slope is 0.00513 (inactive). Moreover, the outcome in test [10] was inactive.

As for `N#Cc1nc(COc2ccc(Br)cc2)oc1N1CCCC1`, the cell count in [1] amounted to 482. Further, the inhibition was -2.8% (inactive) in [1]; 14.5% (inactive) in [3]; 6.04% (inactive) in [5]; -0.7% (inactive) in test [11]; 12.8% (inactive) in [12]; 1.37% (inactive) in test [13]. The inhibition of aggregation in test [2] was -13.8% (inactive). For the same compound, the nuclei count turned out to be 111% in [2] and 132% in test [3]. Further, the z-score in test [4] (setting [14]) was -1.92; in test [4] (setting [15]), 1.26; in test [4] (setting [16]), 1.21. Further, the figures for the fluorescence slope in test [6] and in test [9] were -0.434 (inactive) and 0.00636 (inactive), respectively. For the same compound, the NADPH fluorescence slope in test [7] is -7e-05 (inactive). Also, the slope in test [8] is 0.00386 (inactive). Besides, the outcome in [10] was inactive.

With `Cc1cc(C)n(Cc2cc(C)c(Cn3nc(C)cc3C)cc2C)n1`, the cell count in [1] stood at 622. The inhibition was 0.2% (inactive) in test [1]; -44.5% (inactive) in [3]; 1.63% (inactive) in [5]; -0.144% (inactive) in test [11]; 8.11% (inactive) in test [12]; 0.814% (inactive) in [13]. For the same compound, the inhibition of aggregation in test [2] was 15.4% (inactive). Moreover, the nuclei count in test [2] worked out at 102%; in test [3], 137%. Also, the figures for the z-score in test [4] (setting [14]), in [4] (setting [15]) and in [4] (setting [16]) were 0.927, 1.3 and 1.6, respectively. Further, the fluorescence slope was -0.434 (inactive) in test [6] and 0.00602 (inactive) in test [9]. The NADPH fluorescence slope in [7] is -0.000128 (inactive). Besides, in [8], the slope is 0.00432 (inactive). For the same compound, in [10], the compound was called inactive.
